# PubChem BioAssay (Tox21)
# Results filed as inconclusive are left out. Unmarked numbers belong to inactive results. The source made the active and inactive calls. Calls come from the whole dose curve; as a rule, active = well fitted activation curve with a large enough effect in the repeat runs; inconclusive = weak or mixed curves; inactive = flat fitted curve, though single readings scatter.
# Test: A CellTox Green Cytotoxicity Assay to monitor cytotoxicity in HepG2 cells - 16 hour (AID 1224876); note: nearly all actives have a fitted effect of over 45% in size
# Settings: CellTox Green fluorescence; series mostly up to 76.8 µM; cytotoxicity increase: at the top concentration
# Source text: National Center for Advancing Translational Sciences [NCATS]
# NIH Chemical Genomics Center [NCGC]
# U.S. Environmental Protection Agency [EPA]
# National Institutes of Environmental Health Sciences [NIEHS]
# National Toxicology Program [NTP]
# Cell-based models are critical for drug discovery. Determining the natural cytotoxic effects resulting from test compounds is an essential research activity. A CellTox Green Cytotoxicity Assay to monitor cytotoxicity in real time of continues cell culture during 40 hours of the compound treatment was used to screen Tox21 10K library compounds in HepG2 cells. CellTox Green Cytotoxicity Assay is a nonlytic, homogeneous, biofluorescent method to measure cytotoxicity in cell culture after experimental manipulation. The assay system uses a proprietary asymmetric cyanine dye that is excluded from viable cells but preferentially stains the dead cell's DNA. […] Viable cells produce no appreciable increases in fluorescence. Therefore, the fluorescence signal produced by the binding interaction with dead cell DNA is proportional to cytotoxicity.
# The mixture of HepG2 cell suspension and reagents were dispensed at 600cells/6 ul/well in 1536-well tissue culture treated black solid bottom plates using a Multidrop dispenser. After the assay plates were incubated at a 37 C/5% CO2 incubator for 5 hours, 23 nL of compounds dissolved in DMSO, positive and negative controls was transferred to the assay plate by a pintool work station. The plates were incubated at 37 C for 40 hours. The fluorescence intensity were measured at 0h, 8h, 16h, 24h, 32h and 40h time points using ViewLux plate reader during compound treatment.
# % is set by controls: 0 for no effect and ±100 for the full control effect; potency is the fitted concentration of half-maximal effect.
SMILES,cytotoxicity increase,Potency
O=C(C(=O)c1ccco1)c1ccco1,-11.4%,–
COc1cc(OC)c2ccc(=O)oc2c1,-5.9%,–
COC(=O)Nc1nc2ccc(C(=O)C3CC3)cc2[nH]1,-18.5% [at 35.3 µM],–
CCCCCCCCCCCCCC(=O)OCC(O)CO (stereo not given),-9.06%,–
COc1ccc(C2C(=O)c3ccccc3C2=O)cc1,-3.74% [at 35.3 µM],–
CCCCCCC(O)CCCCCCCCCCC(=O)OC (stereo not given),-14.5%,–
CCN(CC)CCOC(=O)C(c1ccccc1)c1ccccc1,-7.96% [at 35.3 µM],–
CC(C)Cc1ccc(CC(=O)O)cc1,–,19 µM (active)
COc1cc(S(=O)(=O)Nc2ccccc2)c(OC)cc1N,0.106%,–
OCC(CO)n1cnc(-c2ccc(F)cc2)c1-c1ccnc(Oc2ccccc2)n1,0.354%,–
Cc1oc(=O)oc1COC(=O)[C@@H]1N2C(=O)[C@@H](NC(=O)[C@H](N)c3ccccc3)[C@H]2SC1(C)C,-0.446% [at 35.3 µM],–
[Cl][Nd]([Cl])[Cl],-19.9%,–
CC[C@@H](CO)NCCN[C@@H](CC)CO,-1.6% [at 35.3 µM],–
CCCCCCC(O)CCOC(C)=O (stereo not given),7.62% [at 200 µM],–
Nc1ccc(NC(=O)c2ccc(N)cc2)cc1,-0.134%,–
Nc1ccn([C@H]2CS[C@@H](CO)O2)c(=O)n1,-20%,–
C=CC(=O)O,1.05% [at 35.3 µM],–
SCCc1cnccn1,-4.14%,–
CCCCOC(=O)CCCCC(=O)OCCCC,2.43%,–
CC(C(=O)O)c1ccc(C(=O)c2cccs2)cc1 (stereo not given),-2.51% [at 35.3 µM],–

SMILES,cytotoxicity increase,Potency
CCCCCCCC(=O)Oc1c(Br)cc(C#N)cc1Br,-0.0635%,–
O=C(O)CCC(=O)OC[C@@H](NC(=O)C(Cl)Cl)[C@H](O)c1ccc([N+](=O)[O-])cc1,–,9.52 µM (active)
CC(C)(C)C1(CCc2ccc(Cl)cc2)CO1 (stereo not given),20.4%,–
COc1ccc(-c2cc(C(F)F)nn2-c2ccc(S(N)(=O)=O)cc2)cc1F,7.58% [at 35.3 µM],–
CC(C)CC(O)CC(C)C,4.55%,–
CC(C)COC(=O)c1ccc(O)cc1,22.3%,–
Cc1ccc(S(=O)(=O)NC(=O)NC2CCCCC2)cc1,-6.34% [at 35.3 µM],–
Cc1ccc2nc(N)[nH]c(=O)c2c1Sc1ccncc1,-1.88% [at 35.3 µM],–
CC(=O)OCC(C)C,0.4%,–
CN=C(N)NC(=O)Nc1c(C)cccc1C,-3.14% [at 35.3 µM],–
COc1ccc(N)c([N+](=O)[O-])c1,-14%,–
C=C(C)C(=O)OCCC(F)(F)C(F)(F)C(F)(F)C(F)(F)C(F)(F)C(F)(F)F,-12.7%,–
CC(=O)OCCC(C)CC(C)(C)C (stereo not given),-6.43%,–
Cc1ccc(Cl)cc1N,0.687%,–
CC(=O)OCC(=O)[C@@]1(OC(C)=O)[C@@H](C)C[C@H]2[C@@H]3C[C@H](F)C4=CC(=O)C=C[C@]4(C)[C@@]3(F)[C@@H](O)C[C@@]21C,-15.4% [at 35.3 µM],–
CC(C)C(O)C(C)(C)CO (stereo not given),-9.62%,–
BrC(Br)C(Br)Br,8.21%,–
C=Cc1ccc(OC(C)=O)cc1,4.98%,–
CC(C)c1ccc(C(=O)N=C(N)N)cc1S(C)(=O)=O,-1.87% [at 35.3 µM],–
CCOc1ncc(F)c(=O)[nH]1,11.5% [at 35.3 µM],–
